Results filed as inconclusive are left out. The source made the active and inactive calls. How the source made its calls, unless noted: active means hit-call score of the fitted dose curve at least 0.9, where 1 is the maximum; inactive means score below 0.9.
How the values were obtained:
[1] = biological target: Glucocorticoid receptor (Homo sapiens) (UniProt P04150); experiment: ATG_GR_TRANS: Attagene TRANS-FACTORIAL HepG2 Assay for human Glucocorticoid Receptor (GR) (AID 2282978; active means hit-call score of the fitted dose curve at least 0.9, where 1 is the maximum;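 further: activators score as hits since higher reporter transcript over DMSO is fitted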); details: HepG2 Attagene TRANS GR reporter, mRNA transcription
Procedure, shortened: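 Readout is reporter transcript from a chimeric GR-Gal4 acting on GAL4-UAS in transfected human HepG2 liver cells after 24 h exposure, quantified by RT-PCR and capillary electrophoresis. Activation fitted upward against DMSO.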

[2] = biological target: Bile acid receptor (Homo sapiens) (UniProt Q96RI1); experiment: ATG_FXR_TRANS: Attagene TRANS-FACTORIAL HepG2 Assay for Farnesoid X Receptor (FXR) (AID 2282979; active means hit-call score of the fitted dose curve at least 0.9, where 1 is the maximum;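 further: hits raise reporter mRNA above DMSO so AC50 marks FXR activation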); details: HepG2 Attagene TRANS FXR-GAL4 reporter transcription
Procedure, shortened: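 HepG2 cells transiently transfected with reporter constructs in which a chimeric FXR-GAL4 protein drives a GAL4-UAS reporter; 24 h compound exposure. Reporter mRNA measured by RT-PCR, FAM labelling, HpaI digestion and capillary electrophoresis; gain-of-signal versus DMSO.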

[3] = ATG_M_06_TRANS: Attagene TRANS-FACTORIAL HepG2 Assay for M06 Transcription Factor (Internal Marker) (AID 2282983; active means hit-call score of the fitted dose curve at least 0.9, where 1 is the maximum); details: HepG2 Attagene TRANS M06 internal marker reporter
Procedure, shortened: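 In this multiplexed HepG2 system, compounds are incubated 24 h with cells carrying GAL4-UAS reporter units. Reporter RNA is amplified and resolved by capillary electrophoresis, and induction is scored against DMSO.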

[4] = ATG_M_32_TRANS: Attagene TRANS-FACTORIAL HepG2 Assay for M32 Transcription Factor (Internal Marker) (AID 2282984; active means hit-call score of the fitted dose curve at least 0.9, where 1 is the maximum;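 further: transcript level of a background control reporter unit measured by RT-PCR and capillary electrophoresis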); details: HepG2 Attagene TRANS M32 internal marker reporter
Procedure, shortened: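 Internal background reporter in transfected HepG2: after 24 h chemical exposure, RNA reverse-transcribed, reporter cDNA amplified, fluorescently labelled and HpaI-cut, then sized by capillary electrophoresis. Gain of signal fitted against DMSO control.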

[5] = biological target: Transcriptional activator Myb (Homo sapiens) (UniProt P10242); experiment: ATG_Myb_CIS: Attagene CIS-FACTORIAL HepG2 Assay for human Myeloblastosis (Myb) Proto-Oncogene Transcription Factor (AID 2282986); details: HepG2 Attagene CIS-FACTORIAL Myb reporter transcription; actives raise or lower the signal
Procedure, shortened: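 Reporter mRNA is quantified by RT-PCR and capillary electrophoresis 24 h after dosing HepG2 cells transfected with cis-regulated reporter units, which track endogenous transcription factor activity. Gain and loss of signal are fitted versus DMSO baseline.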

[6] = biological target: Nuclear respiratory factor 1 (Homo sapiens) (UniProt Q16656); experiment: ATG_NRF1_CIS: Attagene CIS-FACTORIAL HepG2 Assay for human Nuclear Respiratory Factor 1 (NRF1) Orphan Gene (AID 2282987); details: HepG2 NRF1 cis-element reporter, Attagene multiplex; actives raise or lower the signal
Procedure, shortened: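 Endogenous NRF1-driven reporter transcription in transfected HepG2 cells after 24 h treatment. Readout: RT-PCR products, 6-FAM labelled and resolved by capillary electrophoresis; changes fitted both directions relative to DMSO.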

[7] = ATG_NFI_CIS: Attagene CIS-FACTORIAL HepG2 Assay for human Nuclear Factor I (NFI) (AID 2282989); details: HepG2 cis-regulatory reporter, NFI response element transcription; actives raise or lower the signal
Procedure, shortened: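 After transient transfection of HepG2 with cis-promoter reporter constructs and 24 h dosing, RNA is reverse-transcribed, amplified, 6-FAM end-labelled and HpaI-digested before capillary analysis. Bidirectional curve fitting against DMSO.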

[8] = biological target: Myc proto-oncogene protein (Homo sapiens) (UniProt P01106); experiment: ATG_Myc_CIS: Attagene CIS-FACTORIAL HepG2 Assay for human Myelocytomatosis (Myc) Proto-Oncogene Transcription Factor (AID 2282990); details: HepG2, Attagene cis-reporter transcription factor activity; actives raise or lower the signal
Procedure, shortened: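 HepG2, transient MRTU transfection (cis promoters, endogenous TFs); 24 h dosing; TriZol RNA → oligo(dT) RT → PCR → 6-FAM primer extension → HpaI cut → CE. Bidirectional fit vs DMSO.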

[9] = ATG_NF_kB_CIS: Attagene CIS-FACTORIAL HepG2 Assay for human Nuclear Factor Kappa B (NF-kB) (AID 2282991); details: HepG2 Attagene cis-factorial NF-kB reporter mRNA; actives raise or lower the signal
Procedure, shortened: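 Readout is reporter transcript level, gain or loss versus DMSO, measured 24 h post-dose via RT-PCR, fluorescent labelling and capillary electrophoresis. Human HepG2 liver cells carried transiently transfected CIS reporter constructs reflecting endogenous factors.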

[10] = ATG_NRF2_ARE_CIS: Attagene CIS-FACTORIAL HepG2 Assay for human Nuclear Factor Erythroid 2 Related Factor 2 (NFR2) response to Antioxidant Response Elements (ARE) (AID 2282992); details: HepG2 Attagene ARE/NRF2 reporter, transcription factor activity; actives raise or lower the signal
Procedure, shortened: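 Using transiently transfected HepG2 cells exposed for 24 h, reporter mRNA levels were determined by RT-PCR with fluorescent primer extension and capillary electrophoresis, analysed for gain or loss of signal against DMSO.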

[11] = ATG_Oct_MLP_CIS: Attagene CIS-FACTORIAL HepG2 Assay for human Octamer-Binding Transcription Factor (Oct) (AID 2282993); details: HepG2 Attagene cis-factorial Oct reporter, mRNA; actives raise or lower the signal
Procedure, shortened: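 Cells of the HepG2 line express promoter-controlled reporter sequences whose mRNA levels, after 24 h treatment, are measured by RT-PCR and capillary electrophoresis. Increases and decreases are scored relative to DMSO.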

[12] = biological target: Cellular tumor antigen p53 (Homo sapiens) (UniProt P04637); experiment: ATG_p53_CIS: Attagene CIS-FACTORIAL HepG2 Assay for human p53 Transcription Factor (AID 2282994); details: HepG2 p53 cis-element reporter, Attagene mRNA; actives raise or lower the signal
Procedure, shortened: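 In HepG2 cells, reporter transcription units under cis-regulatory promoters were transiently introduced. Following 24 h treatment, RNA was processed to labelled, digested cDNA fragments read by capillary electrophoresis; fitting was bidirectional versus DMSO.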

[13] = BSK_3C_uPAR: BioMAP Diversity Plus: 3C Assay for Urokinase-type plasminogen activator receptor (uPAR) Biomarker Activity (AID 2282998); details: BioMAP 3C HUVEC, uPAR biomarker ELISA; actives raise or lower the signal
Procedure, shortened: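 Endothelial primary cells of human umbilical vein origin received test chemical; 24 h later uPAR was assayed by ELISA. Fitting was bidirectional, DMSO as negative control.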

[14] = BSK_3C_VCAM1: BioMAP Diversity Plus: 3C Assay for Vascular cell adhesion molecule 1 (VCAM1) Biomarker Activity (AID 2282999); details: BioMAP 3C HUVEC, VCAM1 ELISA, cytokine-stimulated; actives raise or lower the signal
Procedure, shortened: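 Activity fitted in both directions relative to DMSO, with ELISA measurement of the surface marker on primary HUVEC (3C) at 24 h post-treatment; parallel SRB staining (0.1% SRB, TCA-fixed, 560 nm) flagged overt cytotoxicity.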

[15] = biological target: Hepatocyte nuclear factor 4-alpha (Homo sapiens) (UniProt P41235); experiment: ATG_HNF4a_TRANS: Attagene TRANS-FACTORIAL HepG2 Assay for human Hepatocyte Nuclear Factor 4 alpha (HNF4a) (AID 2282982; active means hit-call score of the fitted dose curve at least 0.9, where 1 is the maximum); details: HepG2 HNF4a transactivation reporter, mRNA readout
Procedure, shortened: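 Activity of an exogenous HNF4a–Gal4 fusion scored as induced GAL4-UAS reporter transcripts after 24 h chemical exposure of transfected human HepG2 cells. Read-out via RT-PCR with 6-FAM labelling and capillary electrophoresis; rise over DMSO baseline.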

[16] = BSK_3C_TissueFactor: BioMAP Diversity Plus: 3C Assay for Tissue Factor Biomarker Activity (AID 2282997); details: BioMAP 3C HUVEC, tissue factor biomarker readout; actives raise or lower the signal
Procedure, shortened: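 Readout: Tissue Factor ELISA. Cells: human primary umbilical vein endothelium. Time: 24 h after dosing. Analysis: bidirectional fit, DMSO baseline.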

[17] = BSK_4H_Eotaxin3: BioMAP Diversity Plus: 4H Assay for Eotaxin 3 Biomarker Activity (AID 2283000); details: primary human endothelial cells (HUVEC); actives raise or lower the signal;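 further: CCL26 protein level quantified by ELISA in parallel with SRB cytotoxicity check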
Procedure, shortened: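 HUVEC, 24 h post-dose, ELISA for Eotaxin-3/CCL26. Gain or loss of signal fitted bidirectionally vs DMSO baseline.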

[18] = biological target: Oxysterols receptor LXR-alpha (Homo sapiens) (UniProt Q13133); experiment: ATG_LXRa_TRANS: Attagene TRANS-FACTORIAL HepG2 Assay for human Liver X Receptor alpha (LXRa) (AID 2282980; active means hit-call score of the fitted dose curve at least 0.9, where 1 is the maximum); details: HepG2 Attagene TRANS reporter, LXRa transactivation
Procedure, shortened: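 HepG2 cells were transiently transfected with multiplexed reporter units driven by chimeric LXRa–GAL4 fusion proteins, then dosed for 24 h. Reporter mRNA was quantified by RT-PCR, fluorescent labelling and capillary electrophoresis; gain of signal fitted against DMSO baseline.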

[19] = biological target: Oxysterols receptor LXR-beta (Homo sapiens) (UniProt P55055); experiment: ATG_LXRb_TRANS: Attagene TRANS-FACTORIAL HepG2 Assay for human Liver X Receptor beta (LXRb) (AID 2282981; active means hit-call score of the fitted dose curve at least 0.9, where 1 is the maximum); details: HepG2 Attagene TRANS GAL4-LXRb reporter, mRNA
Procedure, shortened: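 After 24 h chemical treatment of transfected HepG2 cells carrying exogenous NR-Gal4 chimeras, reporter mRNA was quantified by fluorescent RT-PCR and capillary electrophoresis; activity taken as increase over DMSO controls.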

[20] = biological target: Nuclear receptor subfamily 4 group A member 2 (Homo sapiens) (UniProt P43354); experiment: ATG_NURR1_TRANS: Attagene TRANS-FACTORIAL HepG2 Assay for human Nuclear Receptor Related Protein 1 (NURR1) (AID 2282985; active means hit-call score of the fitted dose curve at least 0.9, where 1 is the maximum); details: HepG2 Attagene TRANS reporter, mRNA readout
Procedure, shortened: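 Reporter transcript induction, measured by RT-PCR with fluorescent labelling, HpaI digestion and capillary electrophoresis, after 24 hr dosing of human HepG2 cells transiently expressing an exogenous NR-Gal4 fusion with GAL4-UAS-driven reporters; DMSO as baseline.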

Measured: outcome

Sequence of Myc proto-oncogene protein (Homo sapiens) (P01106 whole entry, looked up): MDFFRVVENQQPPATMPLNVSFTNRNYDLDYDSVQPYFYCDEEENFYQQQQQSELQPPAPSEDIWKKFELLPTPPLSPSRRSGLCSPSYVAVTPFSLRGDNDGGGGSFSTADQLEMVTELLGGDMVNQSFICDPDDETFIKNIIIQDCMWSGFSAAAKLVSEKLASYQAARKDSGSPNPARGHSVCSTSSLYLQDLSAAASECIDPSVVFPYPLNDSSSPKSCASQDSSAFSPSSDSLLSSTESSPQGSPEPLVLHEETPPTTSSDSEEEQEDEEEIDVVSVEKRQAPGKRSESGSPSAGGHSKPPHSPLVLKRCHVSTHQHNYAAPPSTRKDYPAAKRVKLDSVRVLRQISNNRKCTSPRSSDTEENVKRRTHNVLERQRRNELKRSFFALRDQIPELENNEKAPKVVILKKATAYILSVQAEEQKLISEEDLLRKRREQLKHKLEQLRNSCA
Sequence of Cellular tumor antigen p53 (Homo sapiens) (P04637 whole entry, looked up, the tested form may be a part): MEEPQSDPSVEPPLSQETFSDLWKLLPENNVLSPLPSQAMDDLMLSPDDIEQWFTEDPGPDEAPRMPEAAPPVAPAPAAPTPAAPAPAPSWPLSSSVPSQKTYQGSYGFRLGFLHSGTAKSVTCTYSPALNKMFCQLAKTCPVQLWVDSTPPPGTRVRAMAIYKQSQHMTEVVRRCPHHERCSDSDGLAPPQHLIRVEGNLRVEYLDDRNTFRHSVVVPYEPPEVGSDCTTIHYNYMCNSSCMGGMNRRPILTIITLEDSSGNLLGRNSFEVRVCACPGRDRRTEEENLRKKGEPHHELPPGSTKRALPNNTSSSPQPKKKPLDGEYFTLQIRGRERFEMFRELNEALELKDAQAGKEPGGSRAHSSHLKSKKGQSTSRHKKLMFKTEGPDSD
Sequence of Nuclear respiratory factor 1 (Homo sapiens) (Q16656 whole entry, looked up): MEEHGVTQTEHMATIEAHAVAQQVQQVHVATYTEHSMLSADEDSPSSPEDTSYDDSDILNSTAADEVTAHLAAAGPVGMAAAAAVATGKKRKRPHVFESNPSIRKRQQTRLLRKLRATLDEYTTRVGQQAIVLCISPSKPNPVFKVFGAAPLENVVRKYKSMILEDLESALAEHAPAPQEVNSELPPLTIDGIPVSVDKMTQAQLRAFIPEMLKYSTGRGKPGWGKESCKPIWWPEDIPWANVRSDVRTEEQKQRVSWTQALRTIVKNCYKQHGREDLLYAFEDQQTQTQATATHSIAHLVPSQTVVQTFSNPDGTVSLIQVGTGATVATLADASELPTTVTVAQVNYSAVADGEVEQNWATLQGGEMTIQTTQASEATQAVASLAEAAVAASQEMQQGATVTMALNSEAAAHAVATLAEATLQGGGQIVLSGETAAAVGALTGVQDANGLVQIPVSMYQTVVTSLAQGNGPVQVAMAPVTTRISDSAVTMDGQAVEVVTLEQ
Sequence of Transcriptional activator Myb (Homo sapiens) (P10242 whole entry, looked up): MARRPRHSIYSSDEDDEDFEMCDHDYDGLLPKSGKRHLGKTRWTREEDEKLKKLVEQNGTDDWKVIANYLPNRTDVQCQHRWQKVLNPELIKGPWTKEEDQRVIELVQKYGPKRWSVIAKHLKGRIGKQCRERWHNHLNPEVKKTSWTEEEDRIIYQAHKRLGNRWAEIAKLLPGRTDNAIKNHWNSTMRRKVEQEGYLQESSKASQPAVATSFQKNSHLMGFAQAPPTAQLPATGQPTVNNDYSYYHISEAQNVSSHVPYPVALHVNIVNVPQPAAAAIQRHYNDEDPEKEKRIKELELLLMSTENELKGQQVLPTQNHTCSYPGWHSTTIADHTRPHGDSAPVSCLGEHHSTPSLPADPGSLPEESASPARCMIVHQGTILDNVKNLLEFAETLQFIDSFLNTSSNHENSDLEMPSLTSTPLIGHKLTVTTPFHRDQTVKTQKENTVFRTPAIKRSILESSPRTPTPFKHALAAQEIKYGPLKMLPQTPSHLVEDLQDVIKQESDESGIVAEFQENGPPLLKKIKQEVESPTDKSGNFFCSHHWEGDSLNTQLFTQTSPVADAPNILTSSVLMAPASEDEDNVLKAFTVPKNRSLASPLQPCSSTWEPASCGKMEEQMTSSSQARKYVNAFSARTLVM
Sequence of Hepatocyte nuclear factor 4-alpha (Homo sapiens) (P41235 whole entry, looked up, the tested form may be a part): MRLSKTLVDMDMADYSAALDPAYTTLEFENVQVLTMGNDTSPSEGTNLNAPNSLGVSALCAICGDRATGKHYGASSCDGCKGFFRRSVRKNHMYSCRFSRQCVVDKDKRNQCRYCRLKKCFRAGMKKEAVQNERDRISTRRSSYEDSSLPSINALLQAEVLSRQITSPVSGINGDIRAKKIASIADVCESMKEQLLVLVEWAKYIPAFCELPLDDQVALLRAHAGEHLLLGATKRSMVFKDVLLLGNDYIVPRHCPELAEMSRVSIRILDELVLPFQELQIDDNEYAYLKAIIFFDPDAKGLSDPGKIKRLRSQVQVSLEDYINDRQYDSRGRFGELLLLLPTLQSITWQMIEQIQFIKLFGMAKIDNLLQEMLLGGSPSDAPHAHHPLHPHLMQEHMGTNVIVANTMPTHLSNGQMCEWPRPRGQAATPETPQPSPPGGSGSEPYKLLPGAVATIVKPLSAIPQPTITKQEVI
Sequence of Bile acid receptor (Homo sapiens) (Q96RI1 whole entry, looked up, the tested form may be a part): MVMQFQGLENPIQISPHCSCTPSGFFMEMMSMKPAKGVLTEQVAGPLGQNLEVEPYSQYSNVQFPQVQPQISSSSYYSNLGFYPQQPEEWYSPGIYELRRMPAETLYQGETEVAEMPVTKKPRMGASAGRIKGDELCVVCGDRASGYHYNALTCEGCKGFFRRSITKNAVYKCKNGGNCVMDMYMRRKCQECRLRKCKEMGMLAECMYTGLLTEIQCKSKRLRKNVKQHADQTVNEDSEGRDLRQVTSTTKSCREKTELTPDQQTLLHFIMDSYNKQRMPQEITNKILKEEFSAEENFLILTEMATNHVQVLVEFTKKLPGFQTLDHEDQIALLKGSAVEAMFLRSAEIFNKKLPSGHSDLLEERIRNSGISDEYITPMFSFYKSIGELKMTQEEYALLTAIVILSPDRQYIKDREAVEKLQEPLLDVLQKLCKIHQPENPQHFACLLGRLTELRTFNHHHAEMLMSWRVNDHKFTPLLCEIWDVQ
Sequence of Glucocorticoid receptor (Homo sapiens) (P04150 whole entry, looked up, the tested form may be a part): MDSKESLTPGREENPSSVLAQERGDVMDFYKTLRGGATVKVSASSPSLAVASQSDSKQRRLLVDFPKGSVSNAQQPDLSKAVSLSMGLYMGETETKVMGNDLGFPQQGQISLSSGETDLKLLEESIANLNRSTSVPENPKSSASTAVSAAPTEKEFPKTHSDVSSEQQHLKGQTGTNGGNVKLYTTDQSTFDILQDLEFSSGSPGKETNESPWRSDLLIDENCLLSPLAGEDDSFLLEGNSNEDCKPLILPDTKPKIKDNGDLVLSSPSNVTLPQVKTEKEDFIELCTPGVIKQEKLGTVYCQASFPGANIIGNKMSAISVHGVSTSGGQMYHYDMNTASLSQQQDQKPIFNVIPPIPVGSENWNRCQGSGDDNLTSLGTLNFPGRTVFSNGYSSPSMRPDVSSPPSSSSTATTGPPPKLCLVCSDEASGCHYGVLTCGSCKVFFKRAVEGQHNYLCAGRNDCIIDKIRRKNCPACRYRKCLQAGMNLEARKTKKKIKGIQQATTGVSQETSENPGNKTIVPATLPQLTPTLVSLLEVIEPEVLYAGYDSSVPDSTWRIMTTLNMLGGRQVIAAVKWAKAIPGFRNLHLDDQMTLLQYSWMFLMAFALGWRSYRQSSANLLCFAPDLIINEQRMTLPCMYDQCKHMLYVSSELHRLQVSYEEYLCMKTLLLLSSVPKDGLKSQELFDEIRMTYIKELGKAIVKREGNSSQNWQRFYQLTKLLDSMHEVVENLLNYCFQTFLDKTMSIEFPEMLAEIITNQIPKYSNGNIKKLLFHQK
Sequence of Oxysterols receptor LXR-alpha (Homo sapiens) (Q13133 whole entry, looked up, the tested form may be a part): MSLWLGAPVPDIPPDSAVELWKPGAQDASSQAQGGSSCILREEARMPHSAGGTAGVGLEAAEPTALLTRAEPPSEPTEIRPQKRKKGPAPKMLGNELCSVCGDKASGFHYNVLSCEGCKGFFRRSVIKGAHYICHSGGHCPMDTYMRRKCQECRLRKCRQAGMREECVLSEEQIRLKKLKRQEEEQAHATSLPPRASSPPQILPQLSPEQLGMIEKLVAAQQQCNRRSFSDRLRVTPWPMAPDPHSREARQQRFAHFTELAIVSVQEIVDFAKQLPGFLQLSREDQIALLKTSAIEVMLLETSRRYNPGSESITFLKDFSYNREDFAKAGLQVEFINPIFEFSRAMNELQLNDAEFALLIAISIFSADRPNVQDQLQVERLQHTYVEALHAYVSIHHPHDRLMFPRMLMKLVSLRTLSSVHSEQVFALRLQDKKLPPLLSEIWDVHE
Sequence of Nuclear receptor subfamily 4 group A member 2 (Homo sapiens) (P43354 whole entry, looked up, the tested form may be a part): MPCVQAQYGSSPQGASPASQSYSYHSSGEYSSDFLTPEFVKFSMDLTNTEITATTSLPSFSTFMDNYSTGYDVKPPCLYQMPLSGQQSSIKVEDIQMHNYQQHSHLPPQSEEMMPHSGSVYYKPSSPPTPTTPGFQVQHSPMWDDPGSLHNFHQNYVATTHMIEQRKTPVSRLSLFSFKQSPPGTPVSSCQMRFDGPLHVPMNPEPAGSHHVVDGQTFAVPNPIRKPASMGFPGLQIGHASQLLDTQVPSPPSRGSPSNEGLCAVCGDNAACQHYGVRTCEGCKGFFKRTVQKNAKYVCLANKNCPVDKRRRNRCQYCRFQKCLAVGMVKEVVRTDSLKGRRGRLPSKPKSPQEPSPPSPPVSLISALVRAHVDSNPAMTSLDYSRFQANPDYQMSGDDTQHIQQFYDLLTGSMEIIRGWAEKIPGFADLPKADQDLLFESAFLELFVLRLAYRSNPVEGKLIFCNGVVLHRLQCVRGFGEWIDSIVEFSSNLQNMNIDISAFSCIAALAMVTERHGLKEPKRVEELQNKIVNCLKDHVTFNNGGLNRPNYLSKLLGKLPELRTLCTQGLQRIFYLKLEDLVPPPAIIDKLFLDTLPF

O=C(O)C(F)(F)OC(F)(F)C(F)(F)OC(F)(F)C(=O)O
inactive: [1] | [2] | [3] | [4] | [5] | [6] | [7] | [8] | [9] | [10] | [11] | [12] | [13] | [14]

O=C(O)C=CC(F)(C(F)(F)F)C(F)(F)F
inactive: [1] | [15] | [3] | [4] | [5] | [6] | [7] | [8] | [9] | [10] | [11] | [12] | [16] | [13] | [14] | [17]

Cc1ccc(O)cc1C
inactive: [5] | [8] | [11] | [12] | [16] | [13] | [14] | [17]

OCC1CO1 (centres undefined)
inactive: [18] | [19] | [15] | [3] | [4] | [5] | [6] | [7] | [8] | [10] | [11] | [12] | [13] | [14]

Cn1[nH]nnc1=S
inactive: [2] | [3] | [4] | [20] | [5] | [6] | [7] | [8] | [9] | [10] | [11] | [12]

Source: PubChem BioAssay (EPA / NIEHS)
